Results filed as inconclusive are left out. Calls of active or inactive are those of the source. Calls come from the whole dose curve; as a rule, active = well fitted curve in the direction sought with a large enough effect; inconclusive = small, poorly fitted or top-dose-only effect, or another doubt; inactive = no such curve, though single readings can be large; an effect the other way counts as inactive or inconclusive.
Experiments:
[1] = qHTS of pediatric cancer cell lines to identify multiple opportunities for drug repurposing: Confirmatory screen for NB-EBc1 cells (AID 1347115); conditions: NB-EBc1 neuroblastoma cells, viability (cytotoxicity); series mostly up to 45.9 µM;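 note: cells exposed to compound for 48 h before the viability read; nearly all actives have a fitted effect of over 45% in size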
In short: (§1)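 Cells (500-1,000/well) rested 5 h, then received compounds for 48 h; metabolically active cells were measured by CellTiter-Glo luminescence. Final concentrations spanned up to 46 µM (MIPE, 11-point) or 0.59 nM-46 µM (NPC, 8-point) in primary screens, 11-point in follow-ups.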

[2] = qHTS of pediatric cancer cell lines to identify multiple opportunities for drug repurposing: Primary screen for Rh30 cells (AID 1347107); conditions: Rh30 rhabdomyosarcoma viability, CellTiter-Glo luminescence, 48 h; series mostly up to 46 µM; note: nearly all actives have a fitted effect of over 75% in size
In short: as §1

[3] = qHTS of pediatric cancer cell lines to identify multiple opportunities for drug repurposing: Primary screen for Rh41 cells (AID 1347108); conditions: Rh41 rhabdomyosarcoma viability, CellTiter-Glo luminescence, 48 h; series mostly up to 46 µM; note: nearly all actives have a fitted effect of over 70% in size
In short: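 ATP-based luminescence (CellTiter-Glo) quantifies viability after a 48-hour exposure. Compounds are dosed across 8 or 11 final concentrations; DMSO and 2.3 µM bortezomib serve as controls.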

[4] = qHTS of pediatric cancer cell lines to identify multiple opportunities for drug repurposing: Confirmatory screen for NB1643 cells (AID 1347109); conditions: NB1643 neuroblastoma cell viability; series mostly up to 45.9 µM; note: nearly all actives have a fitted effect of over 45% in size
In short: as §1

[5] = qHTS of pediatric cancer cell lines to identify multiple opportunities for drug repurposing: Confirmatory screen for A673 cells (AID 1347110); conditions: A673 Ewing sarcoma cell viability; series mostly up to 45.9 µM;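 note: cells exposed to compound for 48 h before the viability read; nearly all actives have a fitted effect of over 65% in size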
In short: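 Cells plated at 500-1,000/well were treated five hours later with multi-point dilutions up to 46 µM final. After two days, CellTiter-Glo was added and luminescence read.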

[6] = qHTS of pediatric cancer cell lines to identify multiple opportunities for drug repurposing: Confirmatory screen for SK-N-MC cells (AID 1347111); conditions: SK-N-MC cell viability; series mostly up to 45.9 µM;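 note: cells exposed to compound for 48 h before the readout; nearly all actives have a fitted effect of over 70% in size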
In short: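 Seed 500-1,000 cells/well; rest 5 h at 37 degrees C. Pin-transfer compounds, 11-point titration. Incubate 48 h. Add CellTiter-Glo, 15 min RT, read luminescence.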

[7] = qHTS of pediatric cancer cell lines to identify multiple opportunities for drug repurposing: Confirmatory screen for LAN-5 cells (AID 1347113); conditions: LAN-5 neuroblastoma cell viability; series mostly up to 45.9 µM; note: nearly all actives have a fitted effect of over 65% in size
In short: as §1

[8] = qHTS of pediatric cancer cell lines to identify multiple opportunities for drug repurposing: Confirmatory screen for SJ-GBM2 cells (AID 1347116); conditions: SJ-GBM2 glioblastoma cells, viability; series mostly up to 45.9 µM; note: nearly all actives have a fitted effect of over 60% in size
In short: (§2)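 Viability measured as metabolically active cells via CellTiter-Glo luminescence following 48 hours of compound exposure, 11-point dilutions in confirmatory testing. 500-1,000 cells/well plated 5 hours before dosing; controls were DMSO and 2.3 µM bortezomib.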

[9] = qHTS of pediatric cancer cell lines to identify multiple opportunities for drug repurposing: Confirmatory screen for BT-12 cells (AID 1347112); conditions: BT-12 rhabdoid tumor cells, viability; series mostly up to 45.9 µM;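 note: viability read after 48 h of compound exposure; nearly all actives have a fitted effect of over 55% in size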
In short: as §1

[10] = qHTS of pediatric cancer cell lines to identify multiple opportunities for drug repurposing: Confirmatory screen for DAOY cells (AID 1347114); conditions: DAOY medulloblastoma cells viability, cytotoxicity qHTS; series mostly up to 45.9 µM; note: nearly all actives have a fitted effect of over 65% in size
In short: as §2
Potency is the fitted concentration of half-maximal effect.

## COCCn1c2c([n+](Cc3cnccn3)c1C)C(=O)c1ccccc1C2=O
[1]
  Potency: 1.04 µM (active)

## CN1CCN(Cc2ccc(NC(=O)Nc3ccc(Oc4cc(NC(=O)C5CC5)ncn4)cc3)cc2C(F)(F)F)CC1
[1]
  Potency: 23.3 µM (active)

## Cc1nc2cnc3ccc(C#Cc4cccnc4)cc3c2n1-c1ccc(C(C)(C)C#N)cc1
[2]
  Potency: 0.469 µM (active)
[3]
  Potency: 0.0833 µM (active)
[4]
  Potency: 12 µM (active)
[5]
  Potency: 2.69 µM (active)
[6]
  Potency: 1.7 µM (active)
[7]
  Potency: 3.02 µM (active)
[8]
  Potency: 6.76 µM (active)

## C#Cc1cccc(Nc2ncnc3cc(OC)c(OCCCCCCC(=O)NO)cc23)c1
[2]
  Potency: 11.8 µM (active)
[4]
  Potency: 0.955 µM (active)
[5]
  Potency: 2.4 µM (active)
[6]
  Potency: 0.603 µM (active)
[9]
  Potency: 5.37 µM (active)
[7]
  Potency: 0.676 µM (active)
[10]
  Potency: 2.14 µM (active)
[8]
  Potency: 1.91 µM (active)

## C=CC(=O)Nc1cccc(Oc2nc(Nc3ccc(N4CCN(C)CC4)cc3OC)ncc2Cl)c1
[2]
  Potency: 23.5 µM (active)
[3]
  Potency: 0.118 µM (active)
[4]
  Potency: 23.3 µM (active)
[5]
  Potency: 20.8 µM (active)
[6]
  Potency: 13.1 µM (active)
[1]
  Potency: inactive
[8]
  Potency: 11.7 µM (active)

## O=C(Nc1cn[nH]c1-c1nc2ccc(CN3CCOCC3)cc2[nH]1)NC1CC1
[2]
  Potency: inactive
[3]
  Potency: 4.69 µM (active)
[5]
  Potency: inactive
[6]
  Potency: 1.65 µM (active)
[9]
  Potency: inactive
[7]
  Potency: inactive
[1]
  Potency: inactive

## COc1ccc(-n2nc(C(N)=O)c3c2C(=O)N(c2ccc(N4CCCCC4=O)cc2)CC3)cc1
[2]
  Potency: inactive
[4]
  Potency: inactive
[5]
  Potency: inactive
[9]
  Potency: inactive
[8]
  Potency: 2.33 µM (active)

## NC(=O)c1cccc2cn(-c3ccc([C@@H]4CCCNC4)cc3)nc12
[2]
  Potency: inactive
[3]
  Potency: inactive
[5]
  Potency: 5.22 µM (active)
[6]
  Potency: 2.08 µM (active)
[9]
  Potency: inactive
[8]
  Potency: inactive

## CNC(=O)c1nn(C)c2c1C(C)(C)Cc1cnc(Nc3ccc(N4CCN(C)CC4)cc3)nc1-2
[2]
  Potency: inactive
[5]
  Potency: 0.928 µM (active)
[6]
  Potency: 1.17 µM (active)
[9]
  Potency: 9.27 µM (active)
[7]
  Potency: 1.85 µM (active)
[10]
  Potency: 9.27 µM (active)
[8]
  Potency: 0.657 µM (active)

## C[C@@H](Oc1cc(-c2cnn(C3CCNCC3)c2)cnc1N)c1c(Cl)ccc(F)c1Cl
[2]
  Potency: 18.7 µM (active)
[3]
  Potency: 18.7 µM (active)
[4]
  Potency: 5.85 µM (active)
[5]
  Potency: 3.29 µM (active)
[6]
  Potency: 5.85 µM (active)
[7]
  Potency: 5.85 µM (active)
[1]
  Potency: 16.5 µM (active)

## C=C1C(=CC=C2CCC[C@]3(C)[C@@H]([C@H](C)C=C[C@H](C)C(C)C)CC[C@@H]23)C[C@@H](O)C[C@@H]1O
[2]
  Potency: 3.72 µM (active)
[3]
  Potency: 0.935 µM (active)
[10]
  Potency: 20.8 µM (active)

## COc1ccc(-c2cc3c(C)nc(N)nc3n(C3CCC(OCCO)CC3)c2=O)cn1 (stereo unspecified)
[2]
  Potency: 4.18 µM (active)
[3]
  Potency: 0.118 µM (active)
[4]
  Potency: inactive
[5]
  Potency: 1.17 µM (active)
[9]
  Potency: inactive
[7]
  Potency: inactive
[1]
  Potency: inactive
[8]
  Potency: inactive

## OCCCNc1cc(-c2ccnc(Nc3cccc(Cl)c3)n2)ccn1
[2]
  Potency: inactive
[3]
  Potency: 0.235 µM (active)
[4]
  Potency: 0.104 µM (active)
[5]
  Potency: 0.0928 µM (active)
[6]
  Potency: 0.261 µM (active)
[9]
  Potency: 0.329 µM (active)
[7]
  Potency: 0.261 µM (active)
[8]
  Potency: 0.369 µM (active)

## CC=CC1=C(C(=O)O)N2C(=O)[C@H](NC(=O)[C@H](N)c3ccc(O)cc3)[C@@H]2SC1
[2]
  Potency: inactive
[4]
  Potency: inactive
[9]
  Potency: inactive
[7]
  Potency: inactive
[1]
  Potency: inactive

## COc1ccc(F)c(F)c1C(=O)c1cnc(NC2CCN(S(C)(=O)=O)CC2)nc1N
[2]
  Potency: inactive
[3]
  Potency: 7.43 µM (active)
[5]
  Potency: 2.93 µM (active)
[6]
  Potency: 1.31 µM (active)
[9]
  Potency: 3.69 µM (active)
[10]
  Potency: 8.27 µM (active)
[1]
  Potency: inactive
[8]
  Potency: 0.827 µM (active)

## CC(C)CC(=O)Nc1n[nH]c2c1CN(C(=O)C1CCN(C)CC1)C2(C)C
[2]
  Potency: inactive
[3]
  Potency: 3.72 µM (active)
[4]
  Potency: inactive
[5]
  Potency: 1.04 µM (active)
[9]
  Potency: 2.93 µM (active)

## Cc1c(C)n(Cc2ccc(-c3ccccc3C(=O)O)cc2)c2ccc(C(=O)N[C@@H](C)c3ccc([N+](=O)[O-])cc3)cc12
[2]
  Potency: inactive
[4]
  Potency: inactive
[6]
  Potency: inactive
[9]
  Potency: inactive
[7]
  Potency: inactive

## Cc1cc(Nc2cc(NC(=O)c3c(Cl)cccc3Cl)ccn2)nc(N)n1
[2]
  Potency: inactive
[4]
  Potency: 5.85 µM (active)
[5]
  Potency: 0.603 µM (active)
[6]
  Potency: 0.657 µM (active)
[9]
  Potency: 1.31 µM (active)
[7]
  Potency: 9.27 µM (active)
[8]
  Potency: inactive

## COC(=O)Nc1nc2ccc(C(=O)c3ccc(F)cc3)cc2[nH]1
[2]
  Potency: inactive
[4]
  Potency: 2.33 µM (active)
[5]
  Potency: 1.31 µM (active)
[6]
  Potency: 1.31 µM (active)
[9]
  Potency: 8.27 µM (active)
[8]
  Potency: 2.33 µM (active)

— PubChem BioAssay (NCATS)
